Sm TGR inh – S. mansoni TGR enzyme inhibition | AID 485364 | Q962Y6 | 360,000 tested, 3% active | purified TGR, DTNB reduction, TNB absorbance 405 nm | Potency, µM (highest dose often 114 µM), for inactives: at the highest dose activity change, negative = inhibition, hits mostly inhibitors; also: potency is read from the fitted curve at half-maximal effect; % is scaled to controls: 0 for no effect and ±100 for the full control effect; nearly all actives have a fitted effect of over 60% in size
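TGR 20 nM + NADPH 100 uM (dispensed conc.), cpd preinc 15 min RT; start with NADPH (500 uM addition) then DTNB (15 mM addition). Kinetic TNB absorbance, 405 nm filter. Four-parameter Hill fit across titration.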
Shiga inhibitor – inhibitors of Shiga toxin in Vero cells. inhibition, % at 38.7 µM. 290,000 tested, 9.2% active. AID 2315. Vero cells, Shiga toxin protein synthesis inhibition reporter; in the data active = inhibition mostly above about 28%, no sharp cut-off; inactive = mostly below about 43%; also: 0% is about no effect
Pf growth 48h – P. falciparum growth inhibition at 48 hours (one generation). 310,000 tested, 5.9% active. P. falciparum luciferase growth in erythrocytes, 48 h. Potency, µM (series often up to 28.7 µM), inactives show top-dose activity change, negative = inhibition, actives largely listed as inhibitors. AID 504832; also: potency is read from the fitted curve at half-maximal effect; % is scaled to controls: 0 for no effect and ±100 for the full control effect
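Luminescence readout; reporter = integrated firefly luciferase in P. falciparum. RBC culture at 2% hematocrit, 0.1% parasitemia final, 37 C/5% CO2; decreased signal taken as growth inhibition.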
Pf growth 96h – P. falciparum growth inhibition at 96 hours. Potency, µM (top dose mostly 28.7 µM), inactives show at the highest dose activity change, negative = inhibition, hits mostly inhibitors. 320,000 tested, 6.9% active. P. falciparum luciferase reporter growth, 96 h. AID 504834; also: potency is read from the fitted curve at half-maximal effect; % is scaled to controls: 0 for no effect and ±100 for the full control effect
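P. falciparum expressing integrated firefly luciferase, in erythrocytes at 2% hematocrit, 0.05% parasitemia, incubated with compounds 96 h at 37 C, 5% CO2. Growth inhibition read as loss of luminescence; two-generation exposure targets delayed-death apicoplast inhibitors.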
CHX counter – counter-screen hit for Shiga toxin inhibitors, cycloheximide; 300,000 tested, 12% active; max response, %; cell reporter, cycloheximide protein synthesis inhibition counterscreen; AID 2314; in the data active = max response mostly above about 13%, no sharp cut-off; inactive = mostly below about 14%; also: read at 38.3 µM for the half of the compounds with a filed dose; 0% is about no effect
NS1 function inh – influenza NS1 inhibition | Potency, µM (doses to about 46.1 µM), inactives show at the top dose activity, positive = more growth | 270,000 tested, 0.4% active | AID 2326; calls by dose curve; also: potency is read from the fitted curve at half-maximal effect; actives are rising curves; nearly all actives have a fitted effect of over 50% in size
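S. cerevisiae expressing influenza A NS1, grown in glucose, washed, then diluted 1:100 into pH 6.0 -URA galactose medium with 23 nl compound. Growth recovery read as OD600; NS1-free strain serves as control.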
An asterisk follows results filed as active; [ ] = another dose, or the depositor's remark. Compounds with a hit are over-represented: about 21% of the library has one in this group of screens. Unless noted, calls follow the shape of the dose curve; as a rule, active = well fitted curve in the direction sought with a large enough effect; inconclusive = small, poorly fitted or top-dose-only effect, or another doubt; inactive = no such curve, though single readings can be large; an effect the other way counts as inactive or inconclusive.

For Cc1ccn2c(-c3csc(NCc4ccco4)n3)c(C)nc2c1 the results were Sm TGR inh 4.0%, Shiga inhibitor 54.8, Pf growth 48h 11.7µM*, Pf growth 96h -5.1%, CHX counter 2.2 and NS1 function inh -14.4%.
For CN1C2C=C3C(C#N)=C(N)C(C#N)(C#N)[C@H](c4c(F)cccc4F)[C@H]3C1CC2 (some centres not stated) the results were Sm TGR inh 3.2%, Shiga inhibitor -4.2, Pf growth 48h inconclusive, Pf growth 96h inconclusive, CHX counter -2.7 and NS1 function inh -3.2%.
Screening Cc1cc(NC(=O)c2ccc(COc3ccccc3Cl)o2)no1 returned Sm TGR inh -3.8%, Shiga inhibitor 18.2, Pf growth 48h -18.9%, Pf growth 96h -16.1% and CHX counter 12.4.
`O=C(/C=C\Nc1ccc(S(=O)(=O)Nc2ncccn2)cc1)c1ccccc1` gave Sm TGR inh -21.3%, Shiga inhibitor 142.3*, Pf growth 48h 18.0%, Pf growth 96h 32.3%, CHX counter 50.6* and NS1 function inh 0.5%.
Screening COc1ccc(CNC(=O)c2cc(C3CC3)on2)cc1 returned Sm TGR inh 1.8%, Shiga inhibitor 80.7, Pf growth 96h -15.9%, CHX counter 24.7* and NS1 function inh -11.4%.
For COc1cc(CO)ccc1Oc1nc2ccccc2n2cnnc12 the results were Sm TGR inh -2.9%, Shiga inhibitor 28.6, Pf growth 48h 8.6%, Pf growth 96h 2.9%, CHX counter 6.2 and NS1 function inh -0.7%.
Screening CC1Nc2nc(N(C)C)[nH]c(=O)c2NC1C (configuration not stated) returned Sm TGR inh -16.2%, Shiga inhibitor -3.5, Pf growth 48h -2.4%, Pf growth 96h -12.7%, CHX counter -3.0 and NS1 function inh -12.6%.
`COc1cc(-c2nnn(CC#N)n2)ccc1OCc1ccccc1` gave Sm TGR inh 1.7%, Shiga inhibitor 63.9*, Pf growth 48h 151.5%, CHX counter 29.9* and NS1 function inh -76.0%.
For S=C(c1ccc(Cl)cc1)N1CCOCC1 the results were Sm TGR inh 6.1%, Shiga inhibitor -12.5, Pf growth 48h 1.6%, Pf growth 96h 2.7%, CHX counter -5.2 and NS1 function inh -39.8%.
For CCOC(=O)c1ccc(NC(=O)CSc2nccn2C)cc1 the results were Sm TGR inh -0.1%, Shiga inhibitor 60.8, Pf growth 48h 13.3%, Pf growth 96h 10.3%, CHX counter 38.9* and NS1 function inh -13.1%.
CCN1CCc2nc(NC(=O)Cc3ccc4c(c3)OCCO4)sc2C1 was read as Sm TGR inh inconclusive, Shiga inhibitor 17.4, Pf growth 48h inconclusive, Pf growth 96h -12.6%, CHX counter 7.7 and NS1 function inh -0.3%.
For COc1ccccc1C(=O)Nc1ccc(NC(=O)C2CCCCC2)nc1 the results were Sm TGR inh -11.7%, Shiga inhibitor 21.6, Pf growth 48h inconclusive, Pf growth 96h 124.0%, CHX counter 9.1 and NS1 function inh 12.4%.
Screening COc1cc(C(=O)N2CCNC(=O)C2CC(=O)Nc2ccc(C)c(C)c2)cc(OC)c1OC (configuration not stated) returned Sm TGR inh 0.0%.
`CC(C)c1nc(NCC2CCCO2)c(C#N)c2c1COC(C)(C)C2` (configuration not stated) gave Sm TGR inh -1.2%, Shiga inhibitor 23.6, Pf growth 48h 13.1µM*, Pf growth 96h 0.0%, CHX counter 6.0 and NS1 function inh -14.8%.
For CCOc1ccc(-c2nnc3ccc(SCC(=O)NCc4ccco4)nn23)cc1 the results were Sm TGR inh 14.8%, Shiga inhibitor -8.0, Pf growth 48h 30.3%, Pf growth 96h 90.8%, CHX counter 2.3 and NS1 function inh -29.5%.
For O=C(Nc1nc2ccc(Cl)cc2s1)c1ccco1 the results were Sm TGR inh 0.3%, Shiga inhibitor 62.3*, Pf growth 48h 188.5%, CHX counter 41.2* and NS1 function inh -65.8%.
COc1cccc(CNC(=O)C23CN(Cc4ccccc4)CC2C(c2ccc([N+](=O)[O-])cc2)=NO3)c1 (configuration not stated) was read as Sm TGR inh 5.9%, Shiga inhibitor -13.3, Pf growth 48h inconclusive, Pf growth 96h 14.7µM*, CHX counter -2.5 and NS1 function inh -19.3%.
`COc1ccc(/C=N/n2cnc3c([nH]c4ccc(C)cc43)c2=O)cc1CN1CCCC1` gave Sm TGR inh 1.7%, Shiga inhibitor -2.7, Pf growth 48h inconclusive, Pf growth 96h inconclusive, CHX counter 0.2 and NS1 function inh 0.7%.
For Cn1ncc(N=Cc2ccccc2[N+](=O)[O-])c1C(N)=O the results were Sm TGR inh 5.1%, Shiga inhibitor -6.9, Pf growth 48h 26.5%, Pf growth 96h 20.4%, CHX counter 0.4 and NS1 function inh 5.6%.
For COc1ccc(C2c3c(c(C)c(C)oc3=O)Oc3c(C)c(C)oc(=O)c32)cc1 the results were Sm TGR inh -2.4%, Pf growth 48h 29.8% and Pf growth 96h 10.5%.
COc1cccc(N=Nc2c(N)[nH][nH]c2=O)c1 was read as Sm TGR inh 17.1%, Shiga inhibitor 59.3*, Pf growth 48h 148.5%, Pf growth 96h 161.9%, CHX counter 54.6* and NS1 function inh 16.8%.
O=C1CN(C(=O)COC(=O)CCSc2ccccc2Cl)c2ccccc2N1 was read as Sm TGR inh -0.7%, Shiga inhibitor 4.7, Pf growth 96h 1.5%, CHX counter 19.7 and NS1 function inh 0.0%.
COc1ccc2oc3ccc(OC)cc3c(=O)c2c1 was read as Sm TGR inh 10.5%, Shiga inhibitor 156.1, Pf growth 48h 220.6%, Pf growth 96h 106.7%, CHX counter 22.4* and NS1 function inh -38.6%.
`CC(=O)N(CCC(c1ccco1)C(C)C)Cc1ccc(OC(C)C)cc1` (configuration not stated) gave Sm TGR inh inconclusive, Shiga inhibitor -8.0, Pf growth 48h inconclusive, Pf growth 96h inconclusive, CHX counter 1.9 and NS1 function inh 6.1%.
`CC(C)(C)NC(=O)C(c1ccco1)N(C(=O)Cn1nnc(-c2ccc(F)cc2)n1)c1cccc(F)c1` (configuration not stated) gave Sm TGR inh -1.6%, Shiga inhibitor 10.3, Pf growth 48h inconclusive, Pf growth 96h -2.9%[5.75 µM], CHX counter -4.3 and NS1 function inh -32.6%.
O=C1C(c2ccccc2)=[N+]([O-])c2ccccc21 was read as Sm TGR inh inconclusive, Pf growth 48h 0.657µM* and Pf growth 96h 0.37µM*.
For Cc1ccc(S(=O)(=O)Nc2nc3ccccc3s2)cc1 the results were Sm TGR inh 2.1%, Shiga inhibitor -10.9, Pf growth 96h inconclusive, CHX counter -3.8 and NS1 function inh -20.7%.
COc1cc(NC(=O)CN2CCN(S(=O)(=O)/C=C/c3ccccc3)CC2)cc(OC)c1OC was read as Sm TGR inh -6.4%, Pf growth 48h inconclusive and Pf growth 96h inconclusive.
`COC(=O)c1cc(-c2ccc(S(=O)(=O)N3CCCCC3)cc2)c(C(F)(F)F)s1` gave Sm TGR inh 9.7%, Shiga inhibitor 19.6, Pf growth 48h 11.7µM*, Pf growth 96h inconclusive, CHX counter 9.3 and NS1 function inh 7.8%.
For CCOC(=O)c1ccc(NS(=O)(=O)c2ccc3oc(=O)[nH]c3c2)cc1 the results were Sm TGR inh 3.8%, Shiga inhibitor -15.3, Pf growth 48h -20.0%, Pf growth 96h -10.3%, CHX counter -0.5 and NS1 function inh 21.4%.
